# From PubChem BioAssay (NCATS)
# Inconclusive results are not listed. Where a call stands in place of a potency, no number is given. Calls of active or inactive are those of the source. Calls come from the whole dose curve; as a rule, active = well fitted curve in the direction sought with a large enough effect; inconclusive = small, poorly fitted or top-dose-only effect, or another doubt; inactive = no such curve, though single readings can be large; an effect the other way counts as inactive or inconclusive.
# Columns and labels:
# [1] = Quantitative High-Throughput drug screen in 47 multiple myeloma cell lines against the NCATS MIPE library collection: MOLP8_DSMZ cell viability assay (AID 1918977); note: nearly all actives have a fitted effect of over 45% in size; note: potency is the fitted concentration of half-maximal effect
# Summary of the method: (§1)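 Viability after 48 h drug exposure was measured as ATP-dependent luminescence. Cells, 500 per well, sat at 37 °C under 5% CO2; DMSO wells set 100%, media-only wells 0%.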
# [2] = Quantitative High-Throughput drug screen in 47 multiple myeloma cell lines against the NCATS MIPE library collection: NCIH929_DSMZ cell viability assay (AID 1918978); note: nearly all actives have a fitted effect of over 35% in size; note: potency is the fitted concentration of half-maximal effect
# Summary of the method: as §1
# [3] = Quantitative High-Throughput drug screen in 47 multiple myeloma cell lines against the NCATS MIPE library collection: OCIMY1_PLB cell viability assay (AID 1918979); note: nearly all actives have a fitted effect of over 35% in size; note: potency is the fitted concentration of half-maximal effect; for viability: series mostly up to about 46 µM
# Summary of the method: as §1
# [4] = Quantitative High-Throughput drug screen in 47 multiple myeloma cell lines against the NCATS MIPE library collection: MM1S_ATCC cell viability assay (AID 1918980); note: nearly all actives have a fitted effect of over 45% in size; note: potency is the fitted concentration of half-maximal effect
# Summary of the method: as §1
# [5] = Quantitative High-Throughput drug screen in 47 multiple myeloma cell lines against the NCATS MIPE library collection: MM1R_ATCC cell viability assay (AID 1918981); note: nearly all actives have a fitted effect of over 35% in size; note: potency is the fitted concentration of half-maximal effect
# Summary of the method: as §1
# [6] = Quantitative High-Throughput drug screen in 47 multiple myeloma cell lines against the NCATS MIPE library collection: LP1_DSMZ cell viability assay (AID 1918982); note: nearly all actives have a fitted effect of over 35% in size; note: potency is the fitted concentration of half-maximal effect
# Summary of the method: as §1
# [7] = Quantitative High-Throughput drug screen in 47 multiple myeloma cell lines against the NCATS MIPE library collection: KMS28PE_JCRB cell viability assay (AID 1918983); note: nearly all actives have a fitted effect of over 35% in size; note: potency is the fitted concentration of half-maximal effect
# Summary of the method: as §1
# [8] = Quantitative High-Throughput drug screen in 47 multiple myeloma cell lines against the NCATS MIPE library collection: OCIMY7_PLB cell viability assay (AID 1918987); note: nearly all actives have a fitted effect of over 65% in size; note: potency is the fitted concentration of half-maximal effect
# Summary of the method: as §1
# [9] = Quantitative High-Throughput drug screen in 47 multiple myeloma cell lines against the NCATS MIPE library collection: L363_DSMZ cell viability assay (AID 1918984); note: nearly all actives have a fitted effect of over 40% in size; note: potency is the fitted concentration of half-maximal effect
# Summary of the method: as §1
# [10] = Quantitative High-Throughput drug screen in 47 multiple myeloma cell lines against the NCATS MIPE library collection: KMS34_JCRB cell viability assay (AID 1918985); note: nearly all actives have a fitted effect of over 40% in size
# Summary of the method: as §1
SMILES,Potency [1],Potency [2],Potency [3],Potency [4],Potency [5],Potency [6],Potency [7],Potency [8],Potency [9],Potency [10]
CC[C@@]1(O)C(=O)OCc2c1cc1n(c2=O)Cc2cc3ccccc3nc2-1,0.132 µM (active),0.105 µM (active),0.418 µM (active),0.0235 µM (active),0.0264 µM (active),0.59 µM (active),0.166 µM (active),0.001 µM (active),,
CC(C)(O)C(=O)Nc1ccc([N+](=O)[O-])c(C(F)(F)F)c1,inactive,5.26 µM (active),inactive,9.35 µM (active),inactive,,inactive,7.43 µM (active),,
COc1cc([C@@H]2c3cc4c(cc3[C@@H](O)C3COC(=O)C32)OCO4)cc(OC)c1O (stereo partly drawn),0.418 µM (active),0.132 µM (active),0.0418 µM (active),0.187 µM (active),0.0833 µM (active),,0.0418 µM (active),0.0526 µM (active),0.0132 µM (active),
NC1CC1c1ccccc1 (stereo not drawn),inactive,inactive,inactive,inactive,,inactive,,,,
O=C(O)CNC(=O)c1c(O)c2ccccc2n(Cc2ccccc2)c1=O,inactive,inactive,inactive,,inactive,inactive,,,,
C=C[C@@H]1CN2CCC1C[C@H]2[C@H](O)c1ccnc2ccccc12 (stereo partly drawn),,14.8 µM (active),inactive,18.7 µM (active),26.4 µM (active),10.5 µM (active),14.8 µM (active),,,
CC(=O)N(C)c1cccc(-c2ccnc3c(C(=O)c4cccs4)cnn23)c1,inactive,,inactive,,,inactive,inactive,,inactive,
O=c1[nH]c2ccccc2n1C1CCN(Cc2ccc(-c3[nH]c4cc5ncnc5cc4nc3-c3ccccc3)cc2)CC1,,0.662 µM (active),18.7 µM (active),18.7 µM (active),16.6 µM (active),20.9 µM (active),20.9 µM (active),8.33 µM (active),5.9 µM (active),
O=c1cccc2n1CC1CNC[C@H]2C1,inactive,,inactive,10.5 µM (active),inactive,inactive,inactive,,,
CCCC[N+]1(C)[C@H]2CC(OC(=O)[C@H](CO)c3ccccc3)C[C@H]1[C@H]1O[C@H]12 (stereo partly drawn),,inactive,inactive,inactive,inactive,inactive,inactive,,inactive,
CC(=O)Nc1ccc(OC[C@](C)(O)C(=O)Nc2ccc([N+](=O)[O-])c(C(F)(F)F)c2)cc1,,inactive,,,,,,,,
COC1=CC(C)=C[C@@H](C)[C@@H](O)[C@@H](C)CC(C)=CC=C[C@H](OC)[C@H]([C@@H](C)[C@@H](O)[C@H](C)[C@@]2(O)C[C@@H](O)[C@H](C)[C@@H](C(C)C)O2)OC1=O,0.0042 µM (active),,0.0037 µM (active),1.48 µM (active),1.66 µM (active),0.0021 µM (active),14.8 µM (active),,,
CCNC(=O)C[C@@H]1N=C(c2ccc(Cl)cc2)c2cc(OC)ccc2-n2c(C)nnc21,0.209 µM (active),,1.05 µM (active),1.05 µM (active),0.59 µM (active),,0.264 µM (active),2.64 µM (active),,
COc1ccc(N(C(=O)Oc2c(C)cccc2C)c2ccnc(Nc3ccc(N4CCN(C)CC4)cc3)n2)c(OC)c1,3.72 µM (active),,inactive,4.69 µM (active),2.35 µM (active),,18.7 µM (active),,,
COC1=C[C@@H]2[C@@H]3Cc4ccc(OC)c(O)c4[C@]2(CCN3C)CC1=O,inactive,1.66 µM (active),,1.66 µM (active),,,inactive,,,
COc1cc2cc(c1Cl)N(C)C(=O)C[C@H](OC(=O)C(C)C)[C@]1(C)O[C@H]1[C@H](C)[C@@H]1C[C@@](O)(NC(=O)O1)[C@H](OC)C=CC=C(C)C2,inactive,inactive,,inactive,inactive,inactive,inactive,inactive,,inactive
Oc1ccc2c3c1O[C@H]1c4[nH]c5c(c4C[C@@]4(O)[C@@H](C2)N(CC2CC2)CC[C@]314)C[C@@]1(O)[C@H]2Cc3ccc(O)c4c3[C@@]1(CCN2CC1CC1)[C@H]5O4,inactive,inactive,,inactive,inactive,inactive,inactive,,,inactive
O=C(Oc1ccc([N+](=O)[O-])cc1)N1CCN(Cc2cccc(Oc3ccccc3)c2)CC1,inactive,,,11.8 µM (active),inactive,inactive,inactive,,,
C[C@H]([C@H](O)CCC(C)(C)O)[C@H]1CC[C@@]2(O)C3=CC(=O)[C@@H]4C[C@@H](O)[C@@H](O)C[C@]4(C)[C@@H]3CC[C@]12C,,inactive,inactive,inactive,inactive,inactive,,,,
C#CC1(O)CCC2C3CCC4=CC(=O)CCC4(C)C3CCC21C (stereo not drawn),,inactive,inactive,inactive,inactive,inactive,20.9 µM (active),,,inactive
O=S(=O)(CC1CS1)c1ccc(Oc2ccccc2)cc1 (stereo not drawn),16.6 µM (active),16.6 µM (active),,14.8 µM (active),16.6 µM (active),,,,,
